The values below come from PubChem BioAssay.

Unmarked numbers belong to inactive results. For part of these data: Results with a measured potency or affinity are listed apart. The source made the active and inactive calls. Unless noted, how the calls were made is not given here.

Test [1] is described as follows: antimalarial activity against Dd2 strain (AID 2302;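 active means growth inhibition above 50% at the single 2 µM test dose, taken to imply half-maximal potency below 2 µM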;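 further: 0% = DMSO untreated growth and 100% = chloroquine plus artemisinin killed control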). As to conditions: P. falciparum Dd2 in RBCs, LDH growth readout, 72 h; at 2 µM; stronger effect = higher value.
Test [2] is described as follows: human hepatoma cell viability loss – ATP luminescence, cytotoxicity control for P. falciparum antimalarial project, primary screen (AID 2303;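 active means inhibition above 50%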;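 further: 0% = DMSO wells and 100% = digitonin-killed cells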). As to conditions: HepG2 viability, 24-48 h, at 10 µM, stronger effect = higher value.
Test [3] has as its target L-lactate dehydrogenase (Plasmodium falciparum (isolate CDC / Honduras)) (UniProt Q27743). The test can be described thus: PfLDH activity inhibition – cell lysate, 3D7 strain, counter-screen for P. falciparum growth inhibition project (AID 2304).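 Further: 0% = vehicle and 100% = reference inhibitor.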 The conditions noted are these: P. falciparum 3D7 crude extract, LDH APAD/NBT absorbance; at 2 µM; stronger effect = higher value. For orientation: A counterscreen serves to expose hits that act by an unwanted route or on another target.

Test [4] is described as follows: inhibition of 3D7 malaria parasite growth – strain 3D7 (AID 2306).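 Further: 0% = DMSO wells and 100% = chloroquine plus artemisinin control wells.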 As to conditions: P. falciparum 3D7 erythrocytic growth, LDH absorbance, 72 h; at 2 µM; stronger effect = higher value.
Test [5] deals with Calcium-dependent protein kinase 1 (Plasmodium falciparum (isolate 3D7)) (UniProt P62344). In words: PfCDPK1 kinase inhibitors, biochemical, TCAMS library (AID 1159585; cut-off not given, nearly all actives have IC50 up to about 0.98 µM;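 further: inhibitors leave more ATP so luminescence rises with inhibition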). As to conditions: recombinant PfCDPK1, Kinase-Glo ATP depletion luminescence. In general terms: In Kinase-Glo more light means more ATP remaining.
In test [6] the target is Plasmodium falciparum protein kinase 6 (PK6, PF3D7_1337100) (UniProt Q8IDW1). The test can be described thus: PfPK6 kinase inhibitors, biochemical, TCAMS library (AID 1159586). As to conditions: recombinant PfPK6, Kinase-Glo ATP depletion luminescence.
In test [7] the target is Protein kinase 7 (PK7), Plasmodium falciparum 3D7 (PF3D7_0213400) (UniProt Q7YTF7). In words: inhibition of Plasmodium PK7 catalytic activity – biochemical, TCAMS antimalarial set, Kinase-Glo luminescence (AID 1159587). The conditions noted are these: recombinant PfPK7, Kinase-Glo ATP depletion luminescence.
For test [8], the target named is Calcium-dependent protein kinase 4 (Plasmodium falciparum (isolate 3D7)) (UniProt Q8IBS5). The test can be described thus: PfCDPK4 kinase inhibitors, biochemical, TCAMS library (AID 1159588; cut-off not given, nearly all actives have IC50 up to about 0.91 µM). As to conditions: recombinant PfCDPK4, Kinase-Glo ATP depletion luminescence.
Chain of Calcium-dependent protein kinase 4 (Plasmodium falciparum (isolate 3D7)) (Q8IBS5 whole entry, looked up): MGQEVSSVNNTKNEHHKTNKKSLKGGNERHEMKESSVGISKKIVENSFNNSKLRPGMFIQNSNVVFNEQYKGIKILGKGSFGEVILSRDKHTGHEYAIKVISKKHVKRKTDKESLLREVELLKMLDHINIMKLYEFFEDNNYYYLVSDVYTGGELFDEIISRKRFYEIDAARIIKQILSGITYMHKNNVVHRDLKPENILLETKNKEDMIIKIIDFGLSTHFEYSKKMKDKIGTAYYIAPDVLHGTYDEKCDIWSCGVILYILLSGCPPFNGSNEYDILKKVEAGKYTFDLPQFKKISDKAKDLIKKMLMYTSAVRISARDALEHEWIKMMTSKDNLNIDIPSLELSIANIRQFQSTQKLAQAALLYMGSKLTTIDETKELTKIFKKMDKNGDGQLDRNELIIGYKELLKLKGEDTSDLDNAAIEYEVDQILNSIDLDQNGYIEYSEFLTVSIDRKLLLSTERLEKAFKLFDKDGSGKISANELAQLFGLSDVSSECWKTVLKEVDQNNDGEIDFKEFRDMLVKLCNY

Chain of L-lactate dehydrogenase (Plasmodium falciparum (isolate CDC / Honduras)) (Q27743 whole entry, looked up): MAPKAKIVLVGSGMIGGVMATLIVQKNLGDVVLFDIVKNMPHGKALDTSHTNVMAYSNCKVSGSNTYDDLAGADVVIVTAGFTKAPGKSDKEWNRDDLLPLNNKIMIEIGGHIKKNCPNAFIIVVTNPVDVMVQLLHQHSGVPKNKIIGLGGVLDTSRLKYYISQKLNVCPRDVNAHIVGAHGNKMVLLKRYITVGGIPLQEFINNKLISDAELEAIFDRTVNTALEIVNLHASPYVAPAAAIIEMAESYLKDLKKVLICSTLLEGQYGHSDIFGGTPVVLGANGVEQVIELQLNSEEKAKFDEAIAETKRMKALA
Chain of Plasmodium falciparum protein kinase 6 (PK6, PF3D7_1337100) (Q8IDW1 1-305): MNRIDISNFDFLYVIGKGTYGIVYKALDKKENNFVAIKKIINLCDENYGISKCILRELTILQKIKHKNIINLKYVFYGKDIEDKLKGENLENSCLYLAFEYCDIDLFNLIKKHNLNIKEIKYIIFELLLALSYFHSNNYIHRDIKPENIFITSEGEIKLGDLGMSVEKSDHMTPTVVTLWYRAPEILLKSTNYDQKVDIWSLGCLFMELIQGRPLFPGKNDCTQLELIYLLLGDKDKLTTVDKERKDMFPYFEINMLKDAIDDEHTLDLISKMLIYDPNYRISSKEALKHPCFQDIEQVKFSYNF
Chain of Calcium-dependent protein kinase 1 (Plasmodium falciparum (isolate 3D7)) (P62344 whole entry, looked up): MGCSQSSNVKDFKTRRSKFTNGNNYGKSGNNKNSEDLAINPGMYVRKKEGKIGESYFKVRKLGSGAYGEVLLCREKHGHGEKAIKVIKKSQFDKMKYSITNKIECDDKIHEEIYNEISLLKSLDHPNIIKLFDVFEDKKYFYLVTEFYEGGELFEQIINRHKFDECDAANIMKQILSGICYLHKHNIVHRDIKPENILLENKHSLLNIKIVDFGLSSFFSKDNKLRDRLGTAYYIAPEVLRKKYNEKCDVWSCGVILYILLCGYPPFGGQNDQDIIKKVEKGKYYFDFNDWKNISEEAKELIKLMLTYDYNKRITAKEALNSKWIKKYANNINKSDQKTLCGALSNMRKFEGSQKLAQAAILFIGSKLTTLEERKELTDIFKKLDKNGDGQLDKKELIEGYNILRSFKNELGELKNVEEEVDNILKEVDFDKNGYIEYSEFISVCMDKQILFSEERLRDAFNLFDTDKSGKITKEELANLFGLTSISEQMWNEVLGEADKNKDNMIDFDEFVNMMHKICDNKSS
Chain of Protein kinase 7 (PK7), Plasmodium falciparum 3D7 (PF3D7_0213400) (Q7YTF7 1-343): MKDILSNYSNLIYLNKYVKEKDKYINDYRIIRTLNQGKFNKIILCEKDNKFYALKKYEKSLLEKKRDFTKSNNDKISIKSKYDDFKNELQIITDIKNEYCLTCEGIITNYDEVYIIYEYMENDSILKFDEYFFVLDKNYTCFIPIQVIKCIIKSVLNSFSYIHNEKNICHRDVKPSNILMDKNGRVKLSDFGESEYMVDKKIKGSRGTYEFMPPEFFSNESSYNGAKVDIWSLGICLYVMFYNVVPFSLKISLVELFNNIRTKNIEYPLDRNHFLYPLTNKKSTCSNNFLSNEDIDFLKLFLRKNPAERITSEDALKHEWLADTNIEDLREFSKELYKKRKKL

Regarding `O=C(/C=C/c1ccc(Cl)c(Cl)c1)NCCCCCN1CCCC(c2c[nH]c3ccccc23)C1` (centres undefined), the growth inhibition in test [1] is 22%; in test [4], 99% (active). Moreover, the inhibition (as a rule, the change of the read-out against control, counted positive when it falls) in test [2] was 25%; in test [3], 2%. For the same molecule, the result in test [5], in test [6], in test [7] and in test [8] was inactive.
Regarding `c1ccc2c(c1)CN(Cc1ccsc1)CC1(CCN(Cc3c[nH]c4cnccc34)CC1)O2`, the growth inhibition was 75% (active) in test [1] and 87% (active) in test [4]. In addition, the inhibition in test [2] is 38%; in test [3] it was -2%. For the same molecule, the result in test [5], in test [6], in test [7] and in test [8] was inactive.
For `Cc1nc(-c2ccc(C(F)(F)F)cn2)sc1C(=O)N1CCc2cc3nccc(N4CCN5CCC[C@H]5C4)c3cc21`, the growth inhibition in test [1] was 72% (active); in test [4], 100% (active). Besides, the inhibition in test [2] is 5%; in test [3] it was 0%. Besides, the outcome in test [5], in test [6], in test [7] and in test [8] was inactive.
Regarding `COc1ccc2nccc([C@@H](O)CN3CCC(NCCOc4ccc(F)cc4F)CC3)c2c1`, the growth inhibition in test [1] was 68% (active); in test [4] it was 101% (active). Besides, the figures for the inhibition in test [2] and in test [3] were 13% and -5%, respectively. In addition, the outcome in test [5], in test [6], in test [7] and in test [8] was inactive.
For `CC(=O)N(C)c1cccc(C(=O)Nc2ccc(-c3cccc(-c4nc5ccc(C(F)(F)F)cc5[nH]4)c3)cc2)c1`, the growth inhibition in test [1] was 10%; in test [4] it was 94% (active). For the same molecule, the inhibition in test [2] was 79% (active); in test [3], -2%. The result in test [5], in test [6], in test [7] and in test [8] was inactive.
For `O=C(Nc1ccc(-c2cccc(CN3CCC(O)CC3)c2)cc1)c1cccc(Cl)c1`, the growth inhibition in test [1] was 14%; in test [4] it was 94% (active). For the same molecule, the inhibition in test [2] is 50% (active); in test [3], 3%. Also, the outcome in test [5], in test [6], in test [7] and in test [8] was inactive.
`CCCc1ccc(Nc2nc(C)cc(N(CC)CCCN3CCCCC3)n2)cc1`: the growth inhibition in test [1] was 95% (active); in test [4] it was 101% (active). The values for the inhibition in test [2] and in test [3] were 48% and 5%, respectively. The result in test [5], in test [6], in test [7] and in test [8] was inactive.
For `COc1ccccc1NC(=O)Nc1cccc(-c2cccc(-c3nc4ccc(C(F)(F)F)cc4[nH]3)c2)c1`, the growth inhibition in test [1] was 97% (active); in test [4] it was 101% (active). The values for the inhibition in test [2] and in test [3] were 21% and 5%, respectively. For the same molecule, the outcome in test [5], in test [6], in test [7] and in test [8] was inactive.
Turning to `COc1ccc(NC(=O)c2cccc(Br)c2)cc1N1CCN(CCCCCCCN2CCN(c3cc(NC(=O)c4cccc(Br)c4)ccc3OC)CC2)CC1`, the values for the growth inhibition in test [1] and in test [4] were 93% (active) and 99% (active), respectively. Further, the results for the inhibition in test [2] and in test [3] were 97% (active) and 0%, respectively. Besides, the result in test [5], in test [6], in test [7] and in test [8] was inactive.
Turning to `COc1cc(F)c2nccc([C@@H](O)CN3CCC(NCc4cc5c(cc4F)OCCO5)CC3)c2c1`, the growth inhibition in test [1] is 45%; in test [4], 99% (active). Besides, the inhibition was 23% in test [2] and -1% in test [3]. Also, the result in test [5], in test [6], in test [7] and in test [8] was inactive.
In the case of `COc1cc(NC(=O)c2sc(-c3ccc(Cl)cc3)cc2NC(=O)c2cccnc2)ccc1OCCN1CCCC1`, the growth inhibition in test [1] was 77% (active); in test [4], 94% (active). The inhibition in test [2] is 38%; in test [3], -1%. Further, the outcome in test [5], in test [6], in test [7] and in test [8] was inactive.
`Cc1cccc2[nH]c(-c3cccc(-c4cccc(NC(=O)c5ccoc5)c4)c3)nc12`: the growth inhibition in test [1] was 71% (active); in test [4], 99% (active). In addition, the values for the inhibition in test [2] and in test [3] were 19% and -4%, respectively. Moreover, the outcome in test [5], in test [6], in test [7] and in test [8] was inactive.
Consider `Cn1cccc1C(=O)C(=O)Nc1cccc(-c2ccc(-c3nc4ccc(C(F)(F)F)cc4[nH]3)cc2)c1`, for which the growth inhibition is 27% in test [1] and 94% (active) in test [4]. Further, the results for the inhibition in test [2] and in test [3] were 62% (active) and -7%, respectively. The outcome in test [5], in test [6], in test [7] and in test [8] was inactive.
As for `CN1CCN(c2ccc(-c3cc(-c4ccncc4)c(-c4ccc(Cl)c(O)c4)o3)cc2)CC1`, the growth inhibition in test [1] is 98% (active); in test [4], 101% (active). In addition, the figures for the inhibition in test [2] and in test [3] were -13% and -4%, respectively. Also, the result in test [5], in test [6], in test [7] and in test [8] was inactive.
Turning to `CCN1CCC(N(Cc2ccc(-c3ccc(C(F)(F)F)cc3)cc2)C(=O)Cn2nc(C)c(=O)cc2SCc2ccc(F)cc2)CC1`, the growth inhibition in test [1] and in test [4] was 94% (active) throughout. Moreover, the inhibition is 77% (active) in test [2] and -1% in test [3]. The outcome in test [5], in test [6], in test [7] and in test [8] was inactive.
On to `NC(=NCc1ccc(Cl)c(Cl)c1)NC(=NCCCCCCN=C(NC(N)=NCc1ccc(Cl)c(Cl)c1)N1CCCCC1)N1CCCCC1`, for which the results for the growth inhibition in test [1] and in test [4] were 99% (active) and 100% (active), respectively. For the same molecule, the inhibition in test [2] was 6%; in test [3] it was -5%. Also, the result in test [5], in test [6], in test [7] and in test [8] was inactive.
Consider `CC(=O)COc1c(C2CCN(CCCCNC(=O)c3ccc(-c4ccc(C(F)(F)F)cc4)cc3)CC2)ccc2c1CCCC2`, for which the growth inhibition was 53% (active) in test [1] and 99% (active) in test [4]. In addition, the inhibition in test [2] was 100% (active); in test [3] it was -7%. The result in test [5], in test [6], in test [7] and in test [8] was inactive.
Turning to `Cc1ccccc1C1CCN(C2CCC(NC(=O)/C=C/c3cccc(Cl)c3Cl)CC2)CC1` (centres undefined), the growth inhibition in test [1] was 23%; in test [4] it was 94% (active). In addition, the values for the inhibition in test [2] and in test [3] were 74% (active) and 2%, respectively. The outcome in test [5], in test [6], in test [7] and in test [8] was inactive.
